From PubChem
Shown are actives, neighbours in structure and some others; about 0.92% of the full set was active somewhere.
AGP1 TOR yeast = yeast TOR pathway AGP1-GFP modulation. S. cerevisiae AGP1-GFP multiplex flow cytometry, 3 h; GFP as percent of DMSO wells. hit rate 0.02% among 320,000. GFP response vs DMSO, % at 10 µM;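 active means GFP response relative to DMSO above a set limit, near screen average plus 3 SD, cut at about 150% in these data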;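 further: median GFP channel fluorescence of the gated AGP1 strain per well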
CIT2 TOR yeast = modulators of TOR pathway CIT2-GFP in S. cerevisiae | hit rate 0.065% among 320,000 | S. cerevisiae CIT2-GFP strain, flow cytometry, 3 h; 100 means same as DMSO wells | AID 2029 | GFP response vs DMSO, % at 10 µM;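 active means GFP response relative to DMSO above a set limit, near the screen mean plus 3 SD, cut at about 150% in these data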;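 further: ratio of well median GFP fluorescence to mean of DMSO wells on the plate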
MEP2 TOR yeast = yeast TOR pathway MEP2-GFP modulation. S. cerevisiae MEP2-GFP strain, flow cytometry GFP, 3 h; 100% = DMSO control level. GFP response vs DMSO, % at 10 µM. hit rate 0.51% among 330,000. AID 2016;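 active means GFP response versus DMSO above a set limit, roughly screen mean plus 3 SD, cut at about 180% in these data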;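 further: median GFP fluorescence of the barcode-gated MEP2-GFP cells per well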
LAP4 TOR yeast = yeast TOR pathway LAP4-GFP modulation; hit rate 0.34% among 320,000; AID 2023; S. cerevisiae LAP4-GFP multiplex, flow cytometry GFP, 3 h; median GFP as percent of DMSO wells; GFP response vs DMSO, % at 10 µM;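 active means GFP response vs DMSO above a set limit, about the screen mean plus 3 SD, cut at about 150% in these data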
RPL19A TOR yeast = modulators of TOR pathway RPL19A-GFP in S. cerevisiae | percent response vs DMSO, % at 10 µM | S. cerevisiae RPL19A-GFP strain, flow cytometry, 3 h; active compounds read low | hit rate 0.3% among 330,000;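 active means percent response vs DMSO below 50%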;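 further: median channel GFP fluorescence of the barcoded RPL19A-GFP strain; lower means less RPL19A-GFP as with rapamycin TOR inhibition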
LAP4 cherry2 = yeast LAP4-GFP modulation, second cherry pick; hit rate 20% among 590; shares compounds with LAP4 TOR yeast; S. cerevisiae LAP4-GFP strain, flow cytometry GFP, 3 h; GFP response vs DMSO, % at 10 µM;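 active means GFP signal as percent of the solvent control above about 150%, meaning raised reporter expression, limit read from the data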
MEP2-GFP pick2 = yeast MEP2-GFP modulation, second cherry pick | GFP response vs DMSO, % at 10 µM | shares compounds with LAP4 TOR yeast | AID 2622 | S. cerevisiae MEP2-GFP strain, flow cytometry GFP, 3 h | hit rate 10% among 590;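 active means GFP signal above 150% of the solvent control wells, that is a rise of more than half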;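 further: median channel GFP fluorescence of all gated yeast cells per well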
RPL19A GFP CP2 = second confirmation of modulators of TOR reporter RPL19A-GFP in yeast. S. cerevisiae RPL19A-GFP strain, flow cytometry GFP, 3 h; active compounds read low; 100% means same as DMSO wells. shares compounds with LAP4 TOR yeast. GFP response vs DMSO, % at 10 µM. hit rate 3% among 590;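 active means under 65% GFP response relative to DMSO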;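 further: median GFP channel fluorescence per well over the all cells gate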
CIT2 GFP CP2 = reconfirmed modulator of CIT2-GFP TOR reporter in yeast | shares compounds with LAP4 TOR yeast | S. cerevisiae CIT2-GFP strain, flow cytometry GFP, 3 h; DMSO control wells read 100% | GFP response vs DMSO, % at 10 µM | hit rate 8% among 590 | AID 2624;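 active means GFP response vs DMSO above about 150%, limit read from the data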;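 further: median green fluorescence per well over all gated yeast cells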
AGP1 GFP CP2 = second confirmation of modulators of TOR reporter AGP1-GFP in yeast; shares compounds with LAP4 TOR yeast; S. cerevisiae AGP1-GFP strain, flow cytometry GFP, 3 h; percent response vs DMSO, % at 10 µM; 590 tested, under 10 active;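 active means over 150 percent of DMSO response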;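 further: median GFP channel fluorescence over all cells without mother daughter split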
Yeast autofluor = compound is autofluorescent in yeast s288c cells; shares compounds with LAP4 TOR yeast; S. cerevisiae s288c, 520 nm autofluorescence, flow cytometry, 3 h; active compounds read high; zero means same as solvent-only cells; fluorescence change (kMESF span) at 33 µM; 610 tested, under 10 active;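 active means fluorescence span over the dose series, or activity score, above about 33, limit read from the data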
s288c autofl DR = yeast s288c autofluorescence artifact in dose response; shares compounds with LAP4 TOR yeast; fluorescence change (span) at 33 µM; S. cerevisiae s288c parental, compound autofluorescence, flow cytometry, 3 h; 110 tested, under 10 active;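 active means fluorescence change span, or the activity score built from it, above 25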
TORC1 bypass gr = wildtype yeast growth loss with TORC1 bypass cells unaffected. shares compounds with LAP4 TOR yeast. S. cerevisiae BY4741 spot growth rating, 48-72 h; active compounds read low. growth rating (0-3) at 30 µM. 120 tested, under 10 active. AID 504456;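 active means growth rating at most 1 for wild type yeast while the TORC1 bypass strain still grows fully, rated 3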
Each line names hits and unclear results; the compound was inactive in the other large screens (follow-up assays come after a bar, where shown); [ ] = another dose, or the depositor's remark.

CC(C)(C)c1ccc(NC(=O)COC(=O)c2ccc([N+](=O)[O-])s2)cc1	LAP4 TOR yeast 211.2 | LAP4 cherry2 226.0 | MEP2-GFP pick2 223.0 | RPL19A GFP CP2 inactive | CIT2 GFP CP2 inactive | AGP1 GFP CP2 inactive | Yeast autofluor inactive | s288c autofl DR inactive | TORC1 bypass gr inactive
O=C1ON=C(c2ccc(Cl)cc2)/C1=C/c1ccc(O)cc1	LAP4 TOR yeast 161 | Yeast autofluor inactive
COc1ccccc1N1C(=O)CC(c2ccccc2)CC1=O	none
Cc1nc(N2CCCCC2)c2c(-c3cccs3)csc2n1	none | LAP4 cherry2 inactive | MEP2-GFP pick2 inactive | RPL19A GFP CP2 inactive | CIT2 GFP CP2 inactive | AGP1 GFP CP2 inactive
C[C@@]12C(=O)OC(=O)[C@]1(C)C1CCC2O1	LAP4 TOR yeast 188.9 | LAP4 cherry2 213.5 | MEP2-GFP pick2 inactive | RPL19A GFP CP2 inactive | CIT2 GFP CP2 inactive | AGP1 GFP CP2 inactive | Yeast autofluor inactive
Cc1ccc(/C(N)=N/OC(=O)c2ccc(F)cc2)cc1	CIT2 TOR yeast 170 | Yeast autofluor inactive
O=C(CN1CCN(c2ccccc2F)CC1)c1c[nH]c2ccccc12	LAP4 TOR yeast 159.0 | LAP4 cherry2 inactive | MEP2-GFP pick2 inactive | RPL19A GFP CP2 inactive | CIT2 GFP CP2 inactive | AGP1 GFP CP2 inactive
Cc1[nH]c2ccccc2c1C(=O)COC(=O)c1ccc([N+](=O)[O-])s1	none | LAP4 cherry2 inactive | MEP2-GFP pick2 179.9 | RPL19A GFP CP2 inactive | CIT2 GFP CP2 inactive | AGP1 GFP CP2 inactive | Yeast autofluor inactive
Cc1ccc2[nH]cc(C(=O)CN3CCN(C)CC3)c2c1	none
CC(C)Oc1ccc(/C=N/NC(N)=S)cc1	none
O=C(c1ccc(C(=O)N2CCCc3ccccc32)s1)N1CCCc2ccccc21	LAP4 TOR yeast 170.7 | LAP4 cherry2 inactive | MEP2-GFP pick2 164.2 | RPL19A GFP CP2 inactive | CIT2 GFP CP2 inactive | AGP1 GFP CP2 inactive | Yeast autofluor inactive | s288c autofl DR inactive | TORC1 bypass gr inactive
Cc1ccc(NS(=O)(=O)c2coc(C(N)=O)c2)cc1F	none
O=C1c2ccsc2SCCN1Cc1ccc(F)cc1	none
O=S(=O)(NC1CCN(S(=O)(=O)c2ccc3c(c2)OCCO3)C1)c1c(F)cccc1F (configuration not stated)	none
CCNC(=O)NC(=O)C(C)OC(=O)CNS(=O)(=O)c1c(Cl)cc(Br)cc1Cl (configuration not stated)	none
Cc1ccc(/C=C2/C(=O)ON=C2c2ccccc2)o1	LAP4 TOR yeast 257 | Yeast autofluor inactive | s288c autofl DR inactive | TORC1 bypass gr inactive
CCn1c(SCC(=O)OC)nnc1-c1ccncc1	none
CCOc1cc2c(C#N)c(N(CC)CC)nc(N)c2c(N)n1	LAP4 TOR yeast 153.4 | LAP4 cherry2 inactive | MEP2-GFP pick2 inactive | RPL19A GFP CP2 inactive | CIT2 GFP CP2 inactive | AGP1 GFP CP2 inactive
O=C(O)c1ccc(NCc2cccc(Br)c2)cc1	LAP4 TOR yeast 159 | LAP4 cherry2 inactive | MEP2-GFP pick2 inactive | RPL19A GFP CP2 inactive | CIT2 GFP CP2 inactive | AGP1 GFP CP2 inactive
CCCCN(Cc1cc2cc(C)ccc2[nH]c1=O)C(=O)c1ccccn1	none
CC(C)C[C@H](N)C(=O)N1CCC(C(=O)N[C@H](C(=O)NCc2ccc(F)cc2)C(C)C)CC1	none
CCCCCCCCC/C(=N\O)c1ccccn1	LAP4 TOR yeast 228 | Yeast autofluor inactive
O=C1ON=C(c2ccccc2)/C1=C/c1ccc(O)cc1	none
COc1ccccc1OCc1cc(C(=O)N2CCN(C)C(c3ccccc3)C2)no1 (configuration not stated)	none
COc1ccc(/C(C)=N/Nc2ccccc2Cl)c(O)c1	none | LAP4 cherry2 inactive | MEP2-GFP pick2 inactive | RPL19A GFP CP2 inactive | CIT2 GFP CP2 inactive | AGP1 GFP CP2 inactive
O=C(Nc1ccc(O)cc1)C1CCCN1S(=O)(=O)c1ccc(F)cc1 (configuration not stated)	MEP2 TOR yeast 196 | LAP4 cherry2 inactive | MEP2-GFP pick2 inactive | RPL19A GFP CP2 inactive | CIT2 GFP CP2 inactive | AGP1 GFP CP2 inactive | Yeast autofluor inactive
CC1CC(C)CN(S(=O)(=O)c2ccc(NC(=O)[C@@H]3CCCN3C(=O)c3cccs3)cc2)C1 (some centres not stated)	none
CN(C)CCNS(=O)(=O)c1ccc(N2CCc3ccccc32)c([N+](=O)[O-])c1	none
COC(=O)c1cccc(N(CC(=O)NC2CCCCC2)C(=O)CNC(=O)c2cccs2)c1	none
Cc1ccc2c(c1)nnn2C1CCN(S(=O)(=O)c2ccc(C(=O)N(C)C3CCCCC3)cc2)CC1	none | LAP4 cherry2 inactive | MEP2-GFP pick2 inactive | RPL19A GFP CP2 inactive | CIT2 GFP CP2 inactive | AGP1 GFP CP2 inactive
CN1C(=O)/C(=N\OC(=O)c2cccc3ccccc23)c2ccccc21	LAP4 TOR yeast 207 | Yeast autofluor inactive
O=C(Nc1nc(-c2ccccn2)cs1)c1cc2ccccc2o1	LAP4 TOR yeast 155.3 | Yeast autofluor inactive | s288c autofl DR inactive | TORC1 bypass gr inactive
Cc1cc(C)c2c(n1)nn1c(NCCOCCO)cc(C)nc21	none
COc1ccccc1N1C(=O)c2cccc3c(C(=O)O)ccc(c23)C1=O	none | Yeast autofluor inactive
